From PubChem
Shown is part of a subset that was picked to be rich in hits.
Tgondii IFNg = T. gondii growth inhibition under IFN-gamma. activity change, negative = inhibition, % (test concentration not listed). AID 1259416. Toxoplasma gondii growth in IFN-gamma-treated host cells; stronger effect = lower value. 69,000 tested, 3.8% active; in the data active means activity change below about -70%, passing the limit was not always enough;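 further: host cells are HeLa cells infected with Toxoplasma gondii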
An asterisk follows results filed as active; ! = repeats disagree.

SMILES | Tgondii IFNg
CN(C)c1ccc(C(=O)c2ccccc2)cc1 | 13
CS(=O)(=O)N1CCn2cc(Cn3cccn3)nc2C1 | 5
Cc1c(CN2CCC3(CC2)C(=O)N(Cc2ccccn2)C(=O)N3Cc2ccccc2)cnn1C | 18
COc1cccc(-n2cc(CN(C)Cc3cccnc3)cn2)c1 | 31
O=C(Cn1ncc2c(N3CCCCC3)ncnc21)NCc1ccncc1 | -29
CC(C)C[C@H](NC(=O)[C@@H](O)[C@H](N)Cc1ccccc1)C(=O)O | 10
Cc1ccc(C(=O)N2CCOCC3(CCN(c4ncccn4)C3)C2)o1 (stereo not drawn) | -17
CCc1nc(OCC(=O)NCc2ccc3c(c2)OCO3)c2ccccc2n1 | 10
CCOc1ccc2nc(NS(=O)(=O)c3ccc(NC(C)=O)cc3)sc2c1 | 5
CCn1c(C2CCN(C(=O)C3CC(=O)c4ccccc43)CC2)nn(C)c1=O (stereo not drawn) | 58
Cc1cccnc1N1CCN(Cc2cnc(CC3CCCC3)[nH]2)CC1 | -13
Cc1cc(C(=O)Nc2cccc(NC(=O)Cc3ccccc3)c2)n[nH]1 | -75*
CSc1ccc(C2c3[nH]c4ccccc4c3CCN2C(=O)c2cccc(C)c2)cc1 (stereo not drawn) | -115*
CCS(=O)(=O)N1CCc2cc(OC)c(OC)cc2C1c1ccc(OC)c(OC)c1 (stereo not drawn) | 36
CC(C)(C)c1cc(/C=C(\C#N)C(N)=S)cc(C(C)(C)C)c1O | -74*
COc1ccc(S(=O)(=O)Nc2cncc(C(=O)Nc3ccc(C)c(F)c3)c2)cc1OC | -14
CCN1C(=O)CCC12CCCN(C(=O)c1ccc[nH]1)CC2 (stereo not drawn) | -3
COc1ccccc1C(=O)Nc1cccc(NC(=O)c2c(Cl)cnn2C)c1 | -85*
O=c1c(Cl)c(Oc2ccccc2)cnn1-c1ccccc1 | 72
CCN1C(=O)N(CCN(C)C)C(=O)C12CCN(Cc1ccc(C#CC(C)(C)O)cc1)CC2 | 5
CC(C)=CC(=O)N1CCC2(CC1)NCCNC2=O | 1
c1ccc(Nc2cccc3c(Nc4ccccc4)cccc23)cc1 | 14
COc1ccc(CN2CCC3(CC(C(=O)NCC(C)C)=NO3)C2)cc1 (stereo not drawn) | 4
CN(C)C(=O)N1CCC2(CC1)CC(N(C)Cc1ccco1)CO2 (stereo not drawn) | 4
COc1ccc(-c2cc3c(=O)n(Cc4nc(-c5ccc(C)cc5)oc4C)ccn3n2)cc1OC | -39
SMILES | Tgondii IFNg
CN1CCN(CCOc2cc(OC3CCOCC3)c3c(Nc4c(Cl)ccc5c4OCO5)ncnc3c2)CC1 | 16
COCc1nc(N(C)Cc2nccn2C)c2cnn(C)c2n1 | 8
Cc1sc2c(C3CCCN(C(=O)CN(C)C)C3)nc(C)n2c1C (stereo not drawn) | -42
C[C@@H]1CN(Cc2ccccn2)CC[C@]12CCC(C(=O)N1CCCC1)O2 (stereo partly drawn) | -33
CCn1cc(CN2CCN(C(=O)c3ccnc(N4CCOCC4)c3)CC2)c(C)n1 | 14
CCOC(=O)CSc1nnc(CSc2nc3sc(C)c(C)c3c(=O)[nH]2)n1C | -28
CCN(CC)Cc1cnc2c(C(=O)Nc3c(C)cc(=O)[nH]c3C)cnn2c1 | -1
Cc1oc(-c2cccc(Br)c2)nc1Cn1cnc2onc(-c3ccc(Cl)cc3)c2c1=O | 9
CCOc1ccc(C(=O)NCCc2sc(-c3ccc(OC)cc3)nc2C)cc1 | 77
O=C(C[C@@H]1CC[C@@H]2[C@H](COC[C@@H](O)CN2C(=O)Nc2cccc(F)c2)O1)NCCCN1CCOCC1 | -15
c1ccc(-c2[nH]ncc2-c2ccnc3ccccc23)nc1 | -80*!
CC1CCC(C)N1c1cc(C(F)(F)F)cc(C(F)(F)F)c1 (stereo not drawn) | 19
S=C(Nc1ccc(Cl)cc1Cl)NC(Cn1ccnc1)c1ccccc1 (stereo not drawn) | -35
CCc1ccc(-c2ccc(C(=O)Nc3c(OC)cccc3OC)cc2)cc1 | 20
Cc1cc(C)n(-c2nnc(SCC(=O)Nc3ccccc3)c3ccccc23)n1 | 3
Cc1c(C(=O)N2CCC(C)CC2)oc2ccc3c(c12)C(O)CC1(CCCCC1)O3 (stereo not drawn) | -100*
Cc1ccc(-c2cn[nH]c2C2CCCN(C(=O)c3ccc[nH]3)C2)cc1 (stereo not drawn) | -92*
CC1CCC(NC(=O)Cn2c(=O)ccc3cc(S(=O)(=O)N4CCC(C)CC4)ccc32)CC1 (stereo not drawn) | -68
CCCC(=O)Nc1ccc2c(c1)C(=O)N(C)C[C@@H](OC)[C@H](C)CN(Cc1cc(-c3ccccc3)on1)[C@H](C)CO2 | -81*
Cn1cnc2c(-c3cccnc3)nc(C3CCN(Cc4ccccn4)CC3)cc21 | -15
Cc1nc(-n2cnnc2)ccc1-c1ccnc2c1ccn2C | -97*
O=C(CNC1CCCCC1)Nc1ccc(Oc2ccccc2)cc1 | -42
O=C(Nc1ccc2c(c1)OCCO2)N1c2ccccc2Sc2ccccc21 | 346
Cc1cccc(NC(=O)c2nnn(Cc3nc(-c4ccc(Cl)cc4)oc3C)c2C)c1C | -4
Cc1cccc(CN2CCC(N3CCC(C(=O)NCC(O)CO)CC3)CC2)n1 (stereo not drawn) | 0
SMILES | Tgondii IFNg
COc1ccc(NC(=O)c2ccc(-c3ccc(-c4noc(C)n4)cc3C)cc2)cc1N1CCN(C)CC1 | -72*!
Cn1c(NC(=O)CN2CCC(Oc3ccc(F)cc3)CC2)cc(=O)n(C)c1=O | -1
COc1ccccc1C(=O)Nc1ccc(-c2nc(-c3ccc(C)cc3)co2)cc1 | -55
COc1ccc(C(=O)Nc2ccc(N3CCCC3)cc2)cc1OC | -5
Cc1nnc(NC(=O)CSc2ccccn2)s1 | 10
COc1ccc(C(=O)NCCc2sc(-c3cccc(F)c3)nc2C)cc1OC | 48
O=C(NCc1ccc(S(=O)(=O)N2CCCC2)cc1)c1cn[nH]c1-c1ccccc1 | 28
COc1cc(C)ccc1-c1c(-c2ccccc2)ncn1C(C)Cc1cnccn1 (stereo not drawn) | -4
Cc1cccc2cc(CN(Cc3ccccc3)C(=O)Nc3ccc(F)cc3)c(=O)[nH]c12 | -104*
CN(C)C(=O)NCc1nn(C)c2c1CN(C1CCOCC1)C2 | -2
CCOC(=O)C1(Cc2cc(-c3ccccc3C)no2)CCN(Cc2ccccn2)CC1 | -77*
COc1ccc(-c2nnc3n2C2(CCCC2)Cc2cc(OC)c(OC)cc2-3)cc1 | -11
O=C(NCCS(=O)(=O)c1ccc(F)cc1)C1OCCc2ccccc21 (stereo not drawn) | 10
CCCN(CC)C(=O)c1ccc2onc(-c3csc(-c4cccnc4)n3)c2c1 | -19
O=c1c2ccccc2oc2cc(O)ccc12 | 49
COc1ccc(C(=O)N2CCN(c3ncnc4cc(C(C)(C)C)sc34)CC2)cc1OC | -85*
CN(CCOc1ccccc1)C(=O)c1ccc(CC2CCCNC2)cc1 (stereo not drawn) | 0
CCn1nc(C(C)C(=O)N(C)Cc2nnc(-c3ccccc3)o2)c2ccccc2c1=O (stereo not drawn) | -3
N#CC(C#N)=C(N)/C(C#N)=C/c1cc(O)c(O)c(O)c1 | -7
Cc1ccc(-c2nc3c(s2)CN(S(=O)(=O)c2ccc(F)cc2F)CC3)cc1 | -88*
Cc1ccc(S(=O)(=O)Nc2ccc3c(c2)C(=O)N([C@@H](C)CO)C[C@@H](C)[C@@H](CN(C)S(=O)(=O)c2cccs2)OCCCC[C@@H](C)O3)cc1 | -99*
Cc1c(-c2nnnn2-c2ccc(F)cc2)cnc2cc3c(cc12)OCO3 | 78
CCn1c(C2CCCN(C(=O)c3coc4c3C(=O)CCC4)C2)nn(C)c1=O (stereo not drawn) | 2
CCN1CC(Cn2ccnc2-c2cc3c(cc2OC)CCC3)CC1=O (stereo not drawn) | 51
O=C(Nc1ccc(F)cc1)N1C[C@@H]2N[C@H](C1)C2c1ccc(/C=C/c2ccccc2)cc1 (stereo partly drawn) | -43
Cc1nnsc1C(=O)OCc1cc(F)cc(F)c1 | -77*
COCCN1CCOCC12CCN(Cc1cc(C)n(C)n1)CC2 | 4
Cc1ccc(S(=O)(=O)NCc2nc(-c3ccccc3)oc2C)cc1C | -106*
O=C(NCc1ccc(Cl)cc1)c1c(O)c2cccnc2n(-c2cccc(F)c2)c1=O | 139
